# Measurements: PubChem BioAssay
# Where “and” joins values, the source holds several entries; their conditions need not be identical. Identical values can stand only once. Inconclusive results are not listed. Calls of active or inactive are those of the source. Cut-off read from the data, not from the text of the source, unless noted: active = inhibition above about 80%; inactive = the rest.
# Key:
# [1] = viability loss in pontine glioma line – cell-based, SU-DIPG-XVII, MIPE5.0, CellTiter-Glo, qHTS, dose response (AID 1347060; cut-off not given, nearly all actives have AC50 up to about 26 µM;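 for AC50: cells exposed to compound for 48 hours before viability readout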); settings: CellTiter-Glo ATP luminescence
# [2] = liver-stage malaria parasite load reduction – cell-based, known kinase inhibitor set, luminescence, hepatoma host viability (AID 624392; call rule not given here;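 note: infected cells incubated roughly two days before readout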); settings: Plasmodium liver stage in hepatoma cells, luciferase luminescence, concentration not given here; liver cell % of control: measured here: host liver cell viability; parasite % of control: stronger effect = lower value
# [3] = P. berghei load reduction in hepatocytes – cell-based, HepG2, luciferase luminescence, HepG2 viability, primary screen (AID 624349; in the data active = parasite load remaining mostly below about 12%, no sharp cut-off; inactive = mostly above about 10%;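 note: 100% = mean of DMSO negative control wells on the same plate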); settings: P. berghei liver stage in HepG2, luciferase luminescence, concentration not given here; parasite load remaining: stronger effect = lower value; viability: measured here: HepG2 viability without parasites
# [4] = system: Hepatitis C virus NS3 helicase; experiment: blockers of NS3h binding to ssDNA – biochemical, fluorescence polarization, LOPAC1280 library, primary screen (AID 687035; in the data active = inhibition above about 37%); settings: Purified HCV NS3 helicase, Cy5-dT15 ssDNA binding fluorescence polarization; stronger effect = higher value; concentration not given here
# [5] = compounds altering Cy5-DNA-NS3h complex signal – biochemical, LOPAC1280, artefact control for HCV NS3 helicase inhibitor project (AID 687037; call rule not given here); settings: Cy5-DNA-NS3h complex fluorescence interference counterscreen
# [6] = blockers of cellular phospholipid synthesis – cell-based, LOPAC library, screen 4, primary screen (AID 1347384; call rule not given here); settings: animal cells, phospholipid biosynthesis inhibition screen; at 10 µM
# [7] = galactose survival enhancers in mitochondrial complex I cybrids – cell-based, galactose medium, ATP luminescence, primary screen (AID 1645843;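 active = z-score of at least 1.8 in each of two replicates, scored against plate mean and spread of sample wells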;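 note: positive z means more ATP and so rescue of galactose-driven cybrid death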); settings: complex I mutant cybrid cells, 72 h, stronger effect = higher value
# [8] = target: NAD(+) hydrolase SARM1 (Homo sapiens) (UniProt Q6SZW1); experiment: blocking NAD cleavage by SARM1 SAM-TIR – cell lysate, NAD-Glo luminescence (AID 1508614;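 active = compound whose remaining NAD level is above about 45 nM, limit read from the data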;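 note: higher remaining NAD means stronger inhibition of SARM1 NADase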); settings: SAM-TIR HEK293T lysate NADase, at 1 µM, stronger effect = higher value
# NAD(+) hydrolase SARM1 (Homo sapiens), sequence (Q6SZW1 whole entry, looked up, the tested form may be a part): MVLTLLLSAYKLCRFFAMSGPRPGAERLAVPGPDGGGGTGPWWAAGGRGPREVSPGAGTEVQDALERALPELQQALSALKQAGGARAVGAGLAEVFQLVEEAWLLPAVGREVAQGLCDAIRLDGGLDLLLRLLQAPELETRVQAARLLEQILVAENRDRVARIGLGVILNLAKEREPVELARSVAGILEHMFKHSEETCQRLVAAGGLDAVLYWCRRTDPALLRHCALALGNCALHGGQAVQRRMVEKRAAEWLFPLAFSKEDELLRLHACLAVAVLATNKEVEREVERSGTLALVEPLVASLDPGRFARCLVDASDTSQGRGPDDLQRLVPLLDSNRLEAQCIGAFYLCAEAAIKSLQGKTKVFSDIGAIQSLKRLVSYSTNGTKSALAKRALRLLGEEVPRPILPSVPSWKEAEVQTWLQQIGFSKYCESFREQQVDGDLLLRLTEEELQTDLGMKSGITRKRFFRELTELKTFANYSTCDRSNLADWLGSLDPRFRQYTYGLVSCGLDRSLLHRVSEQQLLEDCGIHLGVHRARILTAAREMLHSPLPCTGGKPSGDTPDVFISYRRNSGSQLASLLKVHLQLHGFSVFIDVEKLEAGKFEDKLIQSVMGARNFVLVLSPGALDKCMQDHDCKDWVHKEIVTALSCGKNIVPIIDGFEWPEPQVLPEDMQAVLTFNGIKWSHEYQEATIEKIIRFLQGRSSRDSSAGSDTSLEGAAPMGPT
# [9] = target: Mitogen-activated protein kinase 7 (Homo sapiens) (UniProt Q13164); experiment: Gal4-ERK5 driven luciferase induction – cell-based, HTS, primary screen (AID 1508626;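 active = luciferase signal above three times the same-plate solvent-only control wells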;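 note: luciferase driven by Gal4-ERK5 fusion binding five Gal4 sites before minimal TATA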); settings: HeLa Gal4-ERK5 transactivation, 18 h, at 5 µM, stronger effect = higher value
# Mitogen-activated protein kinase 7 (Homo sapiens), sequence (Q13164 whole entry, looked up, the tested form may be a part): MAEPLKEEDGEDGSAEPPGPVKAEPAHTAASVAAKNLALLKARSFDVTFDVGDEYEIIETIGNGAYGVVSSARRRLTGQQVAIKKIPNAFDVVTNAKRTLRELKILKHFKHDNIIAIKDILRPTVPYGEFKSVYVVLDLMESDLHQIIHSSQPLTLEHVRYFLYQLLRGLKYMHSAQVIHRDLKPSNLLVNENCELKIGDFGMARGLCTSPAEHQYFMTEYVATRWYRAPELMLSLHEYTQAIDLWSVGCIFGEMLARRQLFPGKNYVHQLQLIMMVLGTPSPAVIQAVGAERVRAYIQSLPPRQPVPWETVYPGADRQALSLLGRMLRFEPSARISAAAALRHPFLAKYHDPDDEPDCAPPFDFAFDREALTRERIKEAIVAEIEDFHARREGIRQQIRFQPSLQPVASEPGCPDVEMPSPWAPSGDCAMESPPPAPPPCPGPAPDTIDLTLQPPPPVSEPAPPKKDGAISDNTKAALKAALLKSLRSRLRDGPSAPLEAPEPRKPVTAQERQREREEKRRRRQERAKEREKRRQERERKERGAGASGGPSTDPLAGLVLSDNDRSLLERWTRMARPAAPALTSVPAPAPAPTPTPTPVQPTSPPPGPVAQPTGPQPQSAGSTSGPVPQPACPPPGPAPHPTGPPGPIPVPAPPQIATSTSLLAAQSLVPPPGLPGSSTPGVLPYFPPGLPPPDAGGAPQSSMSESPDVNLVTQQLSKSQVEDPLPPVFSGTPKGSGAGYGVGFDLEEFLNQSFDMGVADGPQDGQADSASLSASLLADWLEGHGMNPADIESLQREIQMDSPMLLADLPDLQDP
# [10] = growth inhibition, single agents and combos, LFS_MB_1R, cell-based, cisplatin or BGB combos, synergistic combos for chromothripsis tumors (AID 1671452); settings: LFS_MB_1R medulloblastoma cells, stronger effect = higher value;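 note: cells exposed for 96 hours before readout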
# [11] = growth inhibition, single agents and combos, CRL2098, cell-based, BGB or cisplatin IC20 combos, synergistic combos for chromothripsis tumors (AID 1671454); settings: CRL2098 osteosarcoma cells, drug combinations, stronger effect = higher value;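 note: cells exposed for 96 h before readout; 0% = vehicle DMSO and 100% = killing by high DMSO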
# [12] = growth inhibition, single agents and combos, HD-MB03, cell-based, BGB or cisplatin IC20 combos, synergistic combos for chromothripsis tumors (AID 1671455; in the data active = inhibition above about 83%;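 note: 0% = vehicle DMSO and 100% = high DMSO as cytotoxic control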); settings: HD-MB03 medulloblastoma cells, stronger effect = higher value
# [13] = growth inhibition, single agents and combos, UWB1.289, cell-based, BGB or cisplatin combos, synergistic combos for chromothripsis tumors (AID 1671456); settings: UWB1.289 ovarian carcinoma cells, stronger effect = higher value;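 note: cells exposed to compound for four days; 0% = vehicle DMSO and 100% = killing by high DMSO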
# [14] = growth inhibition, single agents and combos, LFS_MB_2R, cell-based, cisplatin combos, synergistic combos for chromothripsis tumors (AID 1671457); settings: LFS_MB_2R medulloblastoma cells, stronger effect = higher value;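 note: cells exposed to compound for four days before readout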
# [15] = UWB1.289_BRCA1 ovarian cancer growth, cell-based, BGB or cisplatin combinations (AID 1671459); settings: UWB1.289 BRCA1 ovarian carcinoma, drug combinations, stronger effect = higher value
# [16] = drug combination toxicity in non-malignant astrocytes – cell-based, BGB or cisplatin IC20 combos, cytotoxicity control for chromothriptic childhood tumor combination screen (AID 1671460); settings: Human astrocytes, viability inhibition, drug combinations, at 0.5 µM, stronger effect = higher value;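 note: cells exposed to compounds for 96 hours before viability readout; 0% = vehicle and 100% = killing control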
# [17] = chitosan synthesis blockers in C. neoformans – flow cytometry, Cibacron Brilliant Red staining (AID 1347148; call rule not given here;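 note: compound exposure lasted three days at 37 degrees C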); settings: Cryptococcus neoformans chitosan, stronger effect = lower value; at 10 µM unless noted
# [18] = compounds altering circadian rhythm period length – cell-based, LOPAC library, luminescence reporter (AID 2774; call rule not given here;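 note: values are relative to mean of DMSO wells on each plate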); settings: circadian reporter cells, at 7 µM, actives lie on both sides
# [19] = measured here: combination with BGB IC40, at 0.05 µM
# [20] = measured here: combination with cisplatin, at 0.5 µM
# [21] = measured here: combination with cisplatin, at 5 µM
# [22] = measured here: combination with BGB at IC20, at 0.5 µM
# [23] = measured here: combination with cisplatin at IC20, at 0.5 µM
# [24] = measured here: combo with BGB at IC20, at 0.5 µM
# [25] = measured here: combo with cisplatin at IC20, at 0.5 µM
# [26] = measured here: inhibition with BGB combination, at 0.05 µM
# [27] = measured here: inhibition with cisplatin combination, at 0.05 µM
# [28] = BGB combination, concentration series, at 5 µM
# [29] = cisplatin combination, concentration series, at 5 µM
# [30] = measured here: combo with BGB IC20
# [31] = measured here: combo with cisplatin IC20
smiles,measurement,setting,value
COc1cc(OC)c2c(=O)[nH]c(-c3cc(C)c(OCCO)c(C)c3)nc2c1,outcome,[1],inactive
Cc1cc2c(F)c(Oc3ncnn4cc(OC[C@@H](C)O)c(C)c34)ccc2[nH]1,AC50,[1],14.8 µM (active)
CCNc1cc(NC2CCC(O)CC2)nc(Nc2ccc3c(ccn3Cc3ccccc3)c2)n1 (configuration not stated),liver cell % of control,[2],83.4%
same,parasite % of control,[2],33.8% (inactive)
c1cc(-c2cnn3cc(-c4ccc(OCCN5CCCCC5)cc4)cnc23)ccn1,parasite load remaining,[3],40.1% (inactive)
same,viability,[3],103%
CCc1ccc(/C=C2/SC(=S)NC2=O)cc1,inhibition,[4],-3% (inactive)
same,fluorescence ratio (interference),[5],1 (inactive)
same,outcome,[6],inactive
same,z-score,[7],-0.65 (inactive)
CCOC(=O)C1=C[C@@H](OC(CC)CC)[C@H](NC(C)=O)[C@@H](N)C1,parasite load remaining,[3],175% (inactive) and 21.5% (inactive)
same,viability,[3],83.1% and 67.5%
same,remaining NAD,[8],10 nM (inactive)
same,luciferase signal,[9],56 AU (inactive)
same,z-score,[7],0.705 (inactive)
Nc1ccccc1NC(=O)c1ccc(CNC(=O)OCc2cccnc2)cc1,inhibition,[10]; at 0.5 µM,61% (inactive) and 41.3% (inactive)
same,inhibition,[10]; [19],-9.37% and -18.3%
same,inhibition,[10]; [20],79.3% and 71.8%
same,inhibition,[10]; [21],96.9% and 96.1%
same,inhibition,[11]; at 0.5 µM,0.19% (inactive) and -6.59% (inactive)
same,inhibition,[11]; [22],-0.645% and -36.5%
same,inhibition,[11]; [23],30.1% and 43.8%
same,inhibition,[12]; at 0.5 µM,42.6% (inactive) and 20.9% (inactive)
same,inhibition,[12]; [24],34.7% and 26.6%
same,inhibition,[12]; [25],87.6% and 25.8%
same,inhibition,[13]; at 0.5 µM,18.2% (inactive) and 10.7% (inactive)
same,inhibition,[13]; [26],0.005% and -12.1%
same,inhibition,[13]; [27],-11.8% and 3.27%
same,inhibition,[14]; at 0.5 µM,39.2% (inactive) and 22.4% (inactive)
same,inhibition,[14]; [20],66.8% and 38.1%
same,inhibition,[14]; [21],99.8% and 92.3%
same,inhibition,[15]; [28],98.1% and 86.1%
same,inhibition,[15]; at 0.5 µM,28.5% (inactive) and 10.5% (inactive)
same,inhibition,[15]; [29],104% and 98.8%
same,inhibition,[16],5.28% (inactive) and 8.78% (inactive)
same,inhibition,[16]; [30],3.25% and 5.25%
same,inhibition,[16]; [31],2.55% and 12.8%
CCN(c1cc(-c2ccc(CN3CCOCC3)cc2)cc(C(=O)NCc2c(C)cc(C)[nH]c2=O)c1C)C1CCOCC1,outcome,[1],inactive
CNC(=O)[C@@H](NC(=O)[C@H](CC(C)C)[C@H](O)C(=O)NO)C(C)(C)C,AC50,[1],18.6 µM (active)
c1nc2nc(Nc3ccc(N4CCOCC4)cc3)nc(NC3CCCCC3)c2[nH]1,parasite load remaining,[3],59.2% (inactive)
same,viability,[3],68.1%
C/C(=C\C(=O)Nc1ccccc1C(=O)O)c1ccc2ccccc2c1,inhibition,[10]; at 0.5 µM,-15% (inactive) and -22.4% (inactive)
same,inhibition,[10]; [19],-9.05% and -43.4%
same,inhibition,[10]; [20],-18.5% and -27.8%
same,inhibition,[10]; [21],-22.6% and -72.2%
same,inhibition,[11]; at 0.5 µM,-36.1% (inactive) and -95.9% (inactive)
same,inhibition,[11]; [22],-28.4% and -70.2%
same,inhibition,[11]; [23],-47.6% and -160%
same,inhibition,[12]; at 0.5 µM,-6.95% (inactive) and -18.5% (inactive)
same,inhibition,[12]; [24],-7.43% and -31.2%
same,inhibition,[12]; [25],-10.4% and -19.6%
same,inhibition,[13]; at 0.5 µM,9.98% (inactive) and -21.6% (inactive)
same,inhibition,[13]; [26],3.22% and -36.6%
same,inhibition,[13]; [27],-9.11% and -30.4%
same,inhibition,[14]; at 0.5 µM,-3.77% (inactive) and -16.3% (inactive)
same,inhibition,[14]; [20],1.51% and -14.7%
same,inhibition,[14]; [21],6.83% and -4.92%
same,inhibition,[15]; [28],-7.61% and -2.79%
same,inhibition,[15]; at 0.5 µM,-8.12% (inactive) and -20.7% (inactive)
same,inhibition,[15]; [29],1.63% and -4.56%
same,inhibition,[16],-12.6% (inactive) and 0.11% (inactive)
same,inhibition,[16]; [30],-9.38% and 5.29%
same,inhibition,[16]; [31],-22.2% and -3.59%
C/C=C1\C2C=C(C)CC1(N)c1ccc(=O)[nH]c1C2 (configuration not stated),fold fluorescence,[17],4.5 [at 206.3 µM] (inactive)
C[C@]12C=CC(=O)N[C@@H]1CC[C@@H]1[C@@H]2CC[C@]2(C)[C@@H](C(=O)Nc3cc(C(F)(F)F)ccc3C(F)(F)F)CC[C@@H]12,remaining NAD,[8],10 nM (inactive)
CC1(C)C(=O)N(CCN2CCC(C(=O)c3ccc(F)cc3)CC2)c2ccccc21,period change,[18],0.085 h (inactive)
same,inhibition,[4],-1% (inactive)
same,fluorescence ratio (interference),[5],1 (inactive)
same,outcome,[6],inactive
same,z-score,[7],-1.21 (inactive)
O=C(O)CO.[NH2-].[NH2-].[Pt+2],inhibition,[10]; at 0.5 µM,-13.7% (inactive)
same,inhibition,[10]; [19],-19.6%
same,inhibition,[10]; [20],-19.7%
same,inhibition,[10]; [21],-34.1%
same,inhibition,[11]; at 0.5 µM,-21.5% (inactive)
same,inhibition,[11]; [22],-45.1%
same,inhibition,[11]; [23],11.3%
same,inhibition,[12]; at 0.5 µM,-6.84% (inactive)
same,inhibition,[12]; [24],-6.51%
same,inhibition,[12]; [25],-6.47%
same,inhibition,[13]; at 0.5 µM,4.06% (inactive)
same,inhibition,[13]; [26],-8.1%
same,inhibition,[13]; [27],-3.04%
same,inhibition,[14]; at 0.5 µM,-20.3% (inactive)
same,inhibition,[14]; [20],-13.9%
same,inhibition,[14]; [21],-30.3%
same,inhibition,[15]; [28],-0.864%
same,inhibition,[15]; at 0.5 µM,-1.6% (inactive)
same,inhibition,[15]; [29],15.4%
same,inhibition,[16],13.7% (inactive)
same,inhibition,[16]; [30],19.5%
same,inhibition,[16]; [31],18.5%
